# In PubChem BioAssay (Tox21):
# Inconclusive results are not listed. Activity calls are given as the source filed them. The call rests on the fitted dose curve.
# Target: Retinoic acid receptor RXR-alpha (Homo sapiens) (UniProt P19793)
# Test: qHTS assay to identify small molecule agonists of the RXR signaling pathway (AID 1159527); further: nearly all actives have a fitted effect of over 35% in size
# Conditions: HEK293T RXRa-UAS-bla, beta-lactamase ratio, 16 h; series mostly up to 76.8 µM; activation: at the top concentration
# Excerpt: U.S. Tox21 Program National Center for Advancing Translational Sciences [NCATS] NIH Chemical Genomics Center [NCGC] U.S. Environmental Protection Agency [EPA] National Institutes of Environmental Health Sciences [NIEHS] National Toxicology Program [NTP] U.S. Food and Drug Administration [FDA] Tox21 Assay Overview: The Retinoid X receptor (RXR), a nuclear hormone receptor expressed in liver, spleen, placenta, epidermis, central nervous system. These receptors are able to form homo and heterodimers with other nuclear receptors and due to this heterodimerizing ability, RXR functions as master regulators producing diverse physiological effects. Three subtypes of RXR exist; alpha, beta and gamma. Retinoid X receptor alpha (RXR-alpha) has potential roles in metabolic signaling pathways, skin alopecia, dermal cysts, cardiac development, insulin sensitization etc. Therefore screening environmental chemicals on RXR-alpha signaling can be used for the studies focused on such therapeutic applications. For quantification of RXR-alpha ligands signaling, GeneBLAzer RXR alpha-UAS-bla HEK 293T (Life Technologies, Carlsbad, CA) cells containing a beta-lactamase reporter-gene under control of Retinoid X receptor-alpha response element were used to screen Tox21 10K library.
# Tox21 Assay Protocol Summary: RXR-alpha HEK 293T cells were dispensed at 2,000 cells/6 uL of assay medium containing 2% charcoal-stripped FBS using a Multidrop Combi (ThermoFisher Scientific, Waltham, MA) dispenser. The assay was performed in black wall/clear-bottom 1536-well plates (Greiner Bio-One North America Inc. Monroe, NC). 9-cis retinoic acid was used as a positive control in the agonist mode screen. After the assay plates were incubated at 37 C and 5% CO2 for 5 hr, 23 nL of compounds dissolved in DMSO, positive controls or DMSO only were transferred to the assay plate by a Pintool station (Kalypsys, San Diego, CA). The assay plates were incubated at 37 C and 5% CO2 for 16 hr. One uL of LiveBLAzer B/G FRET substrate (Life Technologies) was added using a Flying Reagent Dispenser (Aurora Discovery, San Diego, CA) and the plates were incubated at room temperature for 2 hr. Fluorescence intensity (405 nm excitation, 460/530 nm emission) was measured using an Envision plate reader (PerkinElmer, Shelton, CT).
# On the % scale 0 is the no-effect control and ±100 the full control effect; potency means the concentration at half of the fitted maximal effect.
# Chain of Retinoic acid receptor RXR-alpha (Homo sapiens) (P19793 whole entry, looked up): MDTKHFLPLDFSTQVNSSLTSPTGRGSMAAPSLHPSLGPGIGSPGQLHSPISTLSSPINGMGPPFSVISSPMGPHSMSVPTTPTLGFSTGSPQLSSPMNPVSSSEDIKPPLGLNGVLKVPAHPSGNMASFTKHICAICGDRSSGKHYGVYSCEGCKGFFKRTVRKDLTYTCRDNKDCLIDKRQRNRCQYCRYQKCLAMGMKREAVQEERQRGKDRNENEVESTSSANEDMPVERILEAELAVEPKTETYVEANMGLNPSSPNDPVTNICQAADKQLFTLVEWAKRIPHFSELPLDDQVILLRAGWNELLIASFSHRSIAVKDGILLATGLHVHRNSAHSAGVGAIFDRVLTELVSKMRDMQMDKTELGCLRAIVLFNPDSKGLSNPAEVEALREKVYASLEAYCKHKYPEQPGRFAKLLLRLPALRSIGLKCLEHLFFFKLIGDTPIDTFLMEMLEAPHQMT
Compound,activation,Potency
CCCCCCCCCCc1ccccc1,-0.0351% (inactive),–
[O]=[Zr],2.06% (inactive),–
Cc1cccc(C)n1,-7.9% (inactive),–
CCCCOCC,4.3% (inactive),–
OCCN1CN(CCO)CN(CCO)C1,6.07% (inactive),–
CC(=O)OC1CCCCC1,2.45% (inactive),–
CN1[C@@H]2CC[C@H]1CC(OC(=O)C(CO)c1ccccc1)C2 (stereo not given in full),-6.57% (inactive),–
C=CC(C)C#N (stereo not given),2.73% (inactive),–
CC(C)(C)c1cc(CCC(=O)NCCCCCCNC(=O)CCc2cc(C(C)(C)C)c(O)c(C(C)(C)C)c2)cc(C(C)(C)C)c1O,2.22% (inactive),–
CCCCCCCCCCCCCCNCCO,-15.6% [at 35.3 µM] (inactive),–
Cc1cc(Nc2ccc(O)cc2)ccc1N,-1.68% (inactive),–
CCCCN(C)C,8.82% (inactive),–
O=C(c1ccccc1)c1cc(Cl)ccc1O,-17.3% (inactive),–
CC(=O)c1ccccc1N,-0.957% (inactive),–
CC(C)(C)c1n[nH]c(=O)n(N)c1=O,0.345% (inactive),–
CCCCCCCC(OC)OC,1.13% [at 35.3 µM] (inactive),–
Brc1ccccn1,0.935% (inactive),–
COC(=O)CC#N,-2.52% (inactive),–
CCc1c(Br)c(Br)c(Br)c(Br)c1Br,–,38.9 µM (active)
O=Nc1ccc(NO)cc1,-18% (inactive),–

Compound,activation,Potency
CCN(CC)c1cccc(C)c1,1.57% (inactive),–
CCCC(=O)OCC(COC(=O)CCC)OC(=O)CCC,2.81% (inactive),–
COc1cccc(O)c1,2.76% (inactive),–
CCNc1nc(NC(C)CC)nc(OC)n1 (stereo not given),-17.1% (inactive),–
Cc1cc(C)c(C=O)c(C)c1,0.791% (inactive),–
Cc1ccc(O)cn1,0.806% (inactive),–
CCc1c(C(=O)O)c(=O)cnn1-c1ccc(Cl)cc1,2.54% (inactive),–
CC(=O)O[C@@H]1C[C@@H]2CC[C@@]1(C)C2(C)C,-9.55% (inactive),–
Clc1cccnc1,6.02% (inactive),–
Cc1ccc(-n2[nH]c(C)c(N=Nc3cccc(-c4cccc(C(=O)O)c4)c3O)c2=O)cc1C,-14.4% [at 35.3 µM] (inactive),–
CCc1ccc(O)c(C(C)(C)C)c1,4.31% (inactive),–
Clc1cc(Cl)c(-c2c(Cl)c(Cl)cc(Cl)c2Cl)cc1Cl,11.5% [at 35.3 µM] (inactive),–
COC(=O)[C@]1(C)CCC[C@@]2(C)[C@H]1CC=C1C=C(C(C)C)CC[C@@H]12,0.459% (inactive),–
CCC(=O)CC(C)CC (stereo not given),2.44% [at 0.29 µM] (inactive),–
OCCCS,-7.66% (inactive),–
Nc1ncnc2c1ncn2[C@@H]1O[C@H](COP(=O)(O)O)[C@@H](O)[C@H]1O,-0.393% [at 35.3 µM] (inactive),–
NC(=O)c1nc(-c2cccc(-c3cc(F)ccc3OCC(F)(F)C(F)(F)F)c2)n[nH]1,17.6% (inactive),–
CC1=CP(=O)(c2ccccc2)CC1 (stereo not given),-0.211% (inactive),–
Oc1ccc(-c2ccccc2)c(Cl)c1,-7.29% (inactive),–
NCCCC(O)(P(=O)(O)O)P(=O)(O)O,1.14% [at 35.3 µM] (inactive),–
